YopH PTP inh: YopH tyrosine phosphatase inhibitors, primary screen, biochemical, fluorescence Ex485/Em525 | 140,000 tested, 0.16% active | YopH tyrosine phosphatase [Yersinia enterocolitica] | inhibition, % (no concentration beside the values) | AID 898, 2007; in the data active = inhibition above about 50%
RmlC RmlD mix: RmlC and RmlD coupled enzyme inhibitors, primary screen, biochemical, 384-well, compound mixtures, retest. RmlC/RmlD coupled enzyme inhibition, 384-well mixture HTS. inhibition, % at 5.5 µM. 110,000 tested, 0.39% active; in the data active = inhibition above about 30%, passing the limit was not always enough
Numbers stand for hits; n = inactive; u = inconclusive; x = no result shown; + = active, no number. The list is not random: actives were taken first. Their share in the collection is about 0.44%.

SMILES	YopH PTP inh	RmlC RmlD mix
COc1ccc(NC(=O)COC(=O)CCCN2C(=O)c3ccccc3C2=O)cc1Cl	n	x
COc1ccc(CCC(=O)OCC(=O)c2ccc(C)cc2)cc1	n	x
O=C(NCc1ccccn1)NC1CCCCC1	n	x
COCCCn1c(=N)c(C(=O)NCC2CCCO2)cc2c(=O)n3ccccc3nc21 (stereo not given)	n	69.4
CCN(CC)c1ccc(/C=N/Nc2ccc(C)cc2)c(O)c1	82.8	x
O=c1c(-c2nnc(SCc3ccc(Cl)c(Cl)c3)o2)cccn1Cc1ccccc1	n	u
Cc1cc(C)c(NC(=O)COc2ccccc2C(=O)Nc2ccc3c(c2)oc2ccccc23)c(C)c1	n	+
O=C(O)c1ccc2c(c1)-c1nc3ccccc3n1C2=O	n	121.8
CC(=O)OCC(=O)NCc1ccc2c(c1)OCO2	n	n
Cc1cc(N2CCCc3ccccc32)n2ncnc2n1	n	n
Cc1ccc(S(=O)(=O)N2CCCC(C(=O)NCc3ccco3)C2)cc1Cl (stereo not given)	56.2	n
Cc1ccc(C2CC2C(=O)NNC(=S)Nc2ccc(Cl)cc2)cc1 (stereo not given)	n	n
COc1ccccc1N=c1oc2cc(O)ccc2cc1C(=O)NCC1CCCO1 (stereo not given)	n	n
CCOC(=O)CNC(=O)Cn1c(C)cc2ccccc2c1=O	n	n
O=C1CC(=O)N(CCc2ccccc2)C(=O)N1CCc1ccccc1	n	n
C/C(=N\NC(=O)CCC(=O)Nc1ccccc1)c1cccs1	n	x
Cc1nc(-c2ccccc2)sc1-c1nc(-c2cccnc2)ncc1S(=O)(=O)c1ccccc1	n	n
Oc1ccc(C2C(c3ccccc3)=NN=C(c3ccc(Cl)cc3)N2O)c(O)c1 (stereo not given)	n	x
CCCCNC(=O)c1c(N)n(CCCOC)c2nc3ccccc3nc12	n	n
C=CCOC(=O)C1=C(C)NC2(O)c3ccccc3C(=O)C12O (stereo not given)	78	n
CCNC(=O)c1cc2c(=O)n3cccc(C)c3nc2n(Cc2ccc(C)cc2)c1=N	n	83.9
CC(C)(C)C1CCC2(CC1)CC(=O)c1ccccc1O2 (stereo not given)	x	n
Cc1cc(=O)[nH]c2c(C)c(Cl)ccc12	n	n
O=C(NCc1ccccc1)c1ccc(CN(c2ccccn2)S(=O)(=O)c2ccccc2)cc1	n	n
COc1ccc(NS(=O)(=O)c2cccc(-c3nnc4n3CCCCC4)c2)cc1	n	n
SMILES	YopH PTP inh	RmlC RmlD mix
CCc1cc(=O)oc2cc(C)c(CN3CCCC(C)C3)c(O)c12 (stereo not given)	n	n
O=C(NCc1ccco1)C1CCCN(S(=O)(=O)Cc2ccccc2)C1 (stereo not given)	n	n
COc1ccc(C2C=C(c3ccccc3)Nc3nc(CCCO)nn32)cc1 (stereo not given)	n	n
C/C=C\C=C/C(=O)Nc1cccc(C2=NOC3(C2)C[C@H](C(N)=O)N(C(=O)c2ccc(OC)cc2)C3)c1 (stereo not given in full)	x	n
Cc1ccc(NC2=C(NCCO)C(=O)c3ccccc3C2=O)cc1	89.1	x
Cc1cc(=O)oc2c(CN3CCN(C)CC3)c(O)c(Cl)cc12	n	x
O=C1C=CC(=O)C(C2=C3C(=O)N(CCc4ccccc4)CC(=O)N3CCC2)=C1	66.8	x
Cc1ccc(NCc2nnc(SCC(=O)Nc3cccc(O)c3)n2CC2CCCO2)c(C)c1 (stereo not given)	n	n
COc1ccc(N2CSC3=C(C#N)C(c4ccc(OC)c(OC)c4)CC(=O)N3C2)c(OC)c1 (stereo not given)	59.9	n
CCNc1nc2c(c(=O)[nH]c(=O)n2C)n1Cc1ccc(F)cc1	n	n
Cc1onc(-c2c(Cl)cccc2Cl)c1C(=O)NCCc1ccc(S(N)(=O)=O)cc1	n	n
O=c1[nH]c(Nc2ccc(F)cc2)cc2ccccc12	90	n
O=C1CC(N(O)c2ccccc2)C(=O)N1Cc1ccccc1 (stereo not given)	56.7	n
O=c1c2ccccc2nc(N2CCCC2)n1-c1ccccc1	n	n
O=C(c1ccccc1C(=O)N(c1ccccc1)c1ccccc1)N1CCCCC1	n	x
Cc1cc(C)c2c(n1)nn1c(NCCN3CCOCC3)cc(C)nc21	n	57.8
CCOC(=O)N1CCN(C(=O)c2ccc3nc4ccsc4c(=O)n3c2)CC1	n	x
O=C(COC(=O)/C=C/c1ccc([N+](=O)[O-])cc1)NCc1ccccc1	n	x
COc1ccc(NC(=O)/C(=C/c2cccnc2)NC(=O)c2cccs2)cc1	53	x
O=C(COC(=O)c1ccc([N+](=O)[O-])s1)Nc1ccccc1	50	x
CN1CCN(NC(=O)c2ccc(F)cc2)CC1	n	x
Cc1nc2ccccc2cc1C(=O)O	n	n
COc1ccccc1NC(=O)c1sc2ncn(Cc3ccc(C)cc3)c(=O)c2c1C	n	n
CCCNc1nc2c(c(=O)[nH]c(=O)n2C)n1Cc1ccc(F)cc1	60.1	n
CN1C(=O)N(C)C(=O)C2(Sc3ccccc3C2=O)C1=O	n	+
SMILES	YopH PTP inh	RmlC RmlD mix
O=c1c(Cl)c(NCc2ccccc2Cl)cnn1C12CC3CC(CC(C3)C1)C2	n	x
CC(=O)Nc1ccc(S(=O)(=O)NCC(=O)OCC(=O)N2CCCc3ccccc32)cc1	n	x
COC(=O)Cc1c(C)c2cc(Cl)c(OC(=O)c3ccco3)cc2oc1=O	n	x
Cc1noc(NS(=O)(=O)c2ccc(NC(=O)COc3ccc(Cl)cc3Cl)cc2)c1C	n	x
COc1ccc(C(=O)NCC(=O)OCc2csc(-c3ccccc3)n2)cc1	n	x
CCOc1ccccc1C(=O)Nc1ccc(-c2nnc(-c3ccc(C)cc3)o2)cc1	n	x
COC(=O)Oc1c(Br)c(=O)oc2ccccc12	n	30
O=C(O)C1OC(Oc2cc3oc(-c4ccccc4)cc(=O)c3c(O)c2O)C(O)C(O)C1O (stereo not given)	53.2	n
COCC(=O)N(C)c1nnc(-c2ccc([N+](=O)[O-])cc2)s1	n	n
Cc1nc(NC(=O)C23CC4CC(CC(C4)C2)C3)sc1Cc1ccc2c(c1)OCO2	n	x
CCC(C)(C)NC(=O)C(c1ccc(OC)cc1)N(Cc1cccs1)C(=O)CCC(=O)Nc1cc(C)on1 (stereo not given)	n	n
Cc1ccc(-c2nc3cc(N)ccc3o2)cc1	n	x
Cc1ccc(S(=O)(=O)n2[nH]c(=O)cc2N)cc1	x	n
Cc1ccc(C(=O)N2C(=S)C(c3ccc(F)cc3)=NC23CCN(C)CC3)cc1	76.9	x
COc1ccc(C(=O)c2no[n+]([O-])c2C(=O)c2ccc(OC)cc2)cc1	n	n
CCCCNc1cc(NC(C)=O)cc2cc(OC)c(OC)cc12	79.6	n
COc1cc(NCCCCCCCN)c2ncccc2c1	52.5	n
CCC(C)C(NS(=O)(=O)c1ccc(C)cc1)C(=O)Oc1ccc2c3c(c(=O)oc2c1)CCC3 (stereo not given)	n	n
CCO/C=C1\C(=O)N(c2ccccc2)C(=O)c2ccccc21	89	186
O=C(NNC(=O)C(c1ccccc1)c1ccccc1)c1ccccn1	n	x
COc1cc(NC(=O)c2ccc3c(c2)OCO3)c2ncccc2c1	n	n
COCCN1CCn2c(nc3cc(NC(=O)NC4CCCCC4)ccc32)C1	n	59
N#Cc1nc(-c2ccc(OCc3ccccc3)cc2)oc1N1CCC(C(N)=O)CC1	n	x

Screens as filed in PubChem.
